Hits are enriched below; roughly 21% of the tested compounds scored in any of these assays.
Pf growth 48h: inhibits P. falciparum growth in the first generation, 48 h; P. falciparum luciferase growth in erythrocytes, 48 h; Potency, µM (top dose mostly 28.7 µM), for the others: at the top dose activity change, negative = inhibition, most hits filed as inhibitors; hit rate 5.9% among 310,000; note: potency is the fitted concentration of half-maximal effect; % is set by controls: 0 for no effect and ±100 for the full control effect
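Firefly luciferase activity from engineered P. falciparum reports growth; inhibitors lower the luminescent signal. Cultures contained 2% hematocrit erythrocytes at 0.1% final parasitemia.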
Pf growth 96h: inhibits malaria parasite growth, 96 h. P. falciparum luciferase reporter growth, 96 h. Potency, µM (series often up to 28.7 µM), for inactives: at the top dose activity change, negative = inhibition, hits mostly inhibitors. hit rate 6.9% among 320,000. AID 504834; note: potency is the fitted concentration of half-maximal effect; % is set by controls: 0 for no effect and ±100 for the full control effect
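96 h incubation, 37 C, 5% CO2, of luciferase-reporter P. falciparum-infected RBCs (2% hematocrit, 0.05% parasitemia final) with test compounds; endpoint luminescence.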
NS1 inh: inhibitors of influenza NS1 protein function | Potency, µM (series often up to 46.1 µM), for the others: top-dose activity, positive = more growth | hit rate 0.4% among 270,000 | AID 2326; calls by dose curve; note: potency is the fitted concentration of half-maximal effect; actives are rising curves; nearly all actives have a fitted effect of over 50% in size
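In this qHTS, NS1 from influenza A is expressed in budding yeast, where it slows growth. Cells are switched from glucose to 2% galactose medium (pH 6.0, -URA), treated with compound, and growth recovery is read at OD600.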
CHX counter: affects cycloheximide protein synthesis inhibition readout, counter-screen. max response, %. hit rate 12% among 300,000. cell reporter, cycloheximide protein synthesis inhibition counterscreen; in the data active = max response mostly above about 13%, no sharp cut-off; inactive = mostly below about 14%; note: read at 38.3 µM for the half of the compounds with a filed dose; 0% is about no effect
Shiga inhibitor: blocks Shiga toxin action in Vero cells; Vero cells, Shiga toxin protein synthesis inhibition reporter; inhibition, % at 38.7 µM; hit rate 9.2% among 290,000; AID 2315; in the data active = inhibition mostly above about 28%, no sharp cut-off; inactive = mostly below about 43%; note: 0% is about no effect
The depositor's hits bear a star; ? = inconclusive; / = not tested or not shown; [ ] = another dose, or the depositor's remark. Unless noted, calls come from the whole dose curve; as a rule, active = well fitted inhibition curve with a large enough effect; inconclusive = small, poorly fitted or top-dose-only effect, or another doubt; inactive = no such curve, though single readings can be large or run the other way.

SMILES	Pf growth 48h	Pf growth 96h	NS1 inh	CHX counter	Shiga inhibitor
COc1ccccc1NC(=O)Nc1ccccc1C(=O)NCCCN1CCOCC1	-16.6%	3.8%	1.5%	5.1	14.7
COc1ccc(S(=O)(=O)Nc2cccnc2)c(C)c1C	0.0%	-14.9%	3.9%	-2.3	-4.6
COc1ccccc1CN(C)C(=O)c1cccc(S(=O)(=O)N2CCCC2)c1	-25.2%	?	/	/	/
O=C(C[n+]1cc(-c2ccc(F)cc2)n2c1CCC2)c1cccs1	8.28µM*	?	1.3%	18.3*	88.7*
CCOC(=O)C1(CC2CCCCO2)CCN(S(=O)(=O)c2ccsc2)CC1 (stereo not drawn)	-11.1%	-17.0%	-4.1%	13.0*	23.1
O=C(Nc1cccc(O)c1)c1ccc(S(=O)(=O)N2CCCCCC2)cc1	?	?	10.0%	18.1*	52.0*
O=c1c2ccccc2nc(SCC2CCCCO2)n1-c1ccccc1 (stereo not drawn)	1.1%	16.0%	-6.1%	0.7	16.7
CC1(C(=O)N/N=C/c2ccc3c(c2)OCO3)CC1(Br)Br (stereo not drawn)	11.2%	5.22µM*	0.8%	17.4	13.5
Cc1ccc(-c2noc(C3CCCN(C(=O)c4cccc([N+](=O)[O-])c4)C3)n2)o1 (stereo not drawn)	26.1%	26.1%	-4.8%	38.8*	85.0*
O=C(/C=C/c1ccc(Br)cc1)NC(=O)c1ccccc1O	82.8%	?	1.8%	31.7*	46.1
CCn1ncc(/C=N/NC(=O)c2ccc3c(c2)OCO3)c1C	5.3%	31.5%	-5.4%	3.8	22.7
Cc1ccc([N+](=O)[O-])cc1NC1OC(CO)C(O)C1O (stereo not drawn)	12.7%	21.7%	5.7%	-0.3	-1.3
O=C(NC12CC3CC(CC(C3)C1)C2)c1ccc(-c2ccccc2Cl)o1	-18.5%	35.8%	14.7%	43.6*	161.4*
CCOC(=O)c1[nH]c(C)c(CN(Cc2ccco2)C(=O)C(F)(F)F)c1C	10.4µM*	1.1%	-11.8%	-2.6	-5.2
CC(C)CC(=O)Nc1ccc(-c2cn3ccsc3n2)cc1	73.8%	13.1µM*	-6.6%	18.5*	32.6*
Cc1cccc(OCCOc2ccc(/C=N/NC(=O)Cc3nnc(N)s3)cc2)c1	4.3%	34.7%	1.8%	-2.7	-0.9
COC(=O)[C@@]12CCCCN1[C@H](c1ccc(-c3ccc(OC)cc3)cc1)[C@H]1C(=O)N(C)C(=O)[C@H]12	?	-26.0%	/	/	/
CCCCOc1ccc(C2=CSC3=NCCN23)cc1[N+](=O)[O-]	?	0.0%	0.8%	-2.3	1.5
COC(=O)C1=C(C)OC(N)=C(C#N)C1c1cc(OC)c(OCC(N)=O)cc1Cl (stereo not drawn)	32.8%	-12.5%[5.75 µM]	1.7%	-1.3	-4.3
CN(C(=O)CC1C(=O)NCCN1CC(c1ccccc1)c1ccccc1)C(C1CC1)C1CC1 (stereo not drawn)	?	?	4.1%	-1.6	8.6
O=C(CCS(=O)(=O)c1ccc2c(c1)NC(=O)CO2)NCc1ccccc1	4.8%	13.1µM*	-5.2%	-4.9	8.7
CCCCN(C(=O)C(C)Oc1cccc(Cl)c1)c1c(N)n(CCC)c(=O)[nH]c1=O (stereo not drawn)	-4.4%	0.7%	/	/	/
O=C(O)CC(CNS(=O)(=O)c1ccccc1)c1ccccc1 (stereo not drawn)	19.0%	10.4µM*	3.4%	-3.5	-8.0
COc1cccc(C2=NN(C(=O)c3ccco3)C(c3ccco3)C2)c1 (stereo not drawn)	-3.3%	-23.1%	-22.1%	29.3*	72.4*
Cc1ccc(OCC(=O)NCCNC(=O)c2ccncc2)cc1	22.5%	33.0%	-2.2%	-3.6	-8.8
SMILES	Pf growth 48h	Pf growth 96h	NS1 inh	CHX counter	Shiga inhibitor
O=S(=O)(/C=C/c1ccccc1)N1CCN(c2nc(-c3ccccc3)nc3ccccc23)CC1	?	11.7µM*	/	4.5	-8.2
Fc1cccc(CSc2ccc(-c3ccco3)nn2)c1	184.6%	128.5%	18.1%	66.9*	79.2*
O=C(CCSc1ccc(Cl)cc1)N1CCN(S(=O)(=O)c2ccccc2)CC1	?	-1.1%	/	/	/
O=C(NCCCn1ccnc1)c1ccc(C(F)(F)F)cc1	14.9%	12.9%	4.4%	0.6	16.6
O=C(Cc1ccc([N+](=O)[O-])cc1)NCc1ccc2c(c1)OCO2	4.4%	?	-1.3%	-3.7	4.5
Cc1ccc(C(=O)N2CCC3(CC2)Oc2ccc(F)cc2C(=O)C32CC(c3ccccc3)=NO2)s1 (stereo not drawn)	?	10.4µM*	15.2%	-3.1	-2.3
CCOC(=O)c1sc(SC)c2c1CCCC2=O	44.8%	27.3%	-5.6%	-1.8	-4.7
CCN(CC)CCC[C@H](C)Nc1c2ccc(Cl)cc2nc2ccc(OC)cc12	0.0379µM*	0.0953µM*	/	/	/
CNC(=O)COC(=O)c1ccc2c(c1)NC(=O)C1CCCN21 (stereo not drawn)	0.2%	-22.8%	14.9%	9.4	-23.3
CCOc1ccccc1C(=O)NC1CC2CCCC(C1)N2Cc1nnnn1Cc1ccco1 (stereo not drawn)	11.7µM*	?	-19.5%	-2.1	48.4
Cn1cc(/C=C2\SC(=S)N(NC(=O)c3ccccc3)C2=O)c2ccccc21	-21.9%	-40.9%	-1.7%	-1.0	-4.8
COc1ccc(CCC(=O)NNC(=O)Nc2ccc(C(C)=O)cc2)cc1	12.6%	59.0%	13.4%	5.3	-5.2
O=C(c1scc2c1CCCC2)N1CCCCC1	17.0%	/	-2.5%	12.4	24.8
COc1ccc(N(C(=O)C2COc3ccccc3O2)C(C(=O)NC2CCCCC2)c2ccccc2)cc1OC (stereo not drawn)	7.38µM*	?	?	-2.9	8.4
CCn1c(COc2ccccc2C)nnc1SCC(=O)O	/	-16.7%	-6.7%	-2.6	14.4
COC(=O)N/N=C/c1cccc(OCCSc2ccc(Cl)cc2)c1	45.5%	-48.6%	-10.8%	34.4*	60.3*
CNc1ccc(Br)cc(C(=O)/C=C/c2ccc(Cl)cc2Cl)c1=O	?	?	3.1%	2.1	-4.1
Nc1ccc(C(=O)OCC(=O)Nc2ccc3c(c2)OCO3)cc1[N+](=O)[O-]	5.6%	4.4%	?	20.3*	16.7
CCCCc1ccc(NC(=O)CSc2nc3ncccc3[nH]2)cc1	-9.6%	-8.7%	5.6%	2.8	3.0
Cc1ccccc1NC(=S)NC(C)CCc1ccccc1 (stereo not drawn)	?	13.1µM*	-33.3%	-2.5	-3.4
COc1ccc(Nc2ncnc3c2oc2ccccc23)cc1	91.2%	-1.2%	-12.8%	56.0*	123.7*
CCN(CC)S(=O)(=O)c1ccc2nc(NC(=O)c3ccco3)sc2c1	40.8%	-2.1%	/	29.0*	77.6*
c1ccc(CSc2nnc3c(n2)OC(c2ccco2)Nc2ccccc2-3)cc1 (stereo not drawn)	?	-4.7%	16.9%	26.0*	86.3*
O=C(O)c1cc(N/N=C/c2c(O)ccc3ccccc23)ccc1Cl	253.7%	160.5%	-4.3%	63.4*	160.1*
